TDP-43 rescue – rescues yeast from TDP-43 toxicity | yeast TDP-43 toxicity rescue, BacTiter-Glo growth, 24 h | Potency, µM (highest dose often 46.1 µM), hits mostly activators | 0.45% of 45,000 active | AID 1347073; active means well fitted activation curve with a large enough effect; further: nearly all actives have a fitted effect of over 55% in size
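TDP-43-expressing yeast, pregrown in raffinose, seeded at OD600 0.02 in galactose medium with compound for 24 hr at 30 deg C. Growth read by BacTiter-Glo luminescence, so rescue of toxicity appears as activation.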
Numbers stand for hits; 0 = inactive. Shown is part of a subset that was picked to be rich in hits.

SMILES | TDP-43 rescue
CCOc1ccc(NC(=O)C2=C(C)C(=O)OC23CCC(C)CC3)cc1 (configuration not stated) | 12.6µM
COc1cccc(C(O)c2nc(-c3ccncc3)cs2)c1 (configuration not stated) | 0
COc1ccccc1N1CCN(C(=O)c2ccc3c(c2)N(Cc2ccccc2)C(=O)c2ccccc2S3(=O)=O)CC1 | 0
Cc1ccsc1CN(C(=O)c1ccc(OCC(C)C)cc1)C1CCS(=O)(=O)C1 (configuration not stated) | 0
CCOC(=O)c1c(N)sc(N)c1C(=O)OCC | 0
CCc1ccc2c(c1)NC(=O)C2(C)Cc1ccc(Cl)cc1 (configuration not stated) | 0
Cc1ccc(S(=O)(=O)Nc2cc3c(cc2C)n(C)c(=O)c(=O)n3C)c(C)c1 | 0
COc1ccc(NC(=O)c2csnn2)cc1Cl | 0
Cc1ccc(C(=O)Nc2c(C(=O)NCc3ccc(Cl)cc3)sc3nc(C)cc(C)c23)cc1 | 0
COc1ccc(C)cc1NC(=O)c1sc2nc(C)nc(N3CCOCC3)c2c1C | 0
COc1ccc(Nc2nc3cc(-c4ccccc4C)sc3c(=O)n2C)cc1OC | 20µM
O=C(Nc1ccc(F)cc1)C(Cc1ccccc1)n1cccc1 (configuration not stated) | 12.6µM
Cc1cccc(OCC(=O)N(Cc2cccc(Cl)c2)Cc2ccco2)c1C | 0
COc1ccc(-c2c(C#N)c(SCC(=O)Nc3ccccc3C)nc(C)c2C(=O)Nc2ccccc2)cc1OC | 0
O=C(c1ccc2c(c1)N(Cc1ccccc1)C(=O)c1ccccc1S2(=O)=O)N1CCc2ccccc21 | 0
CC(C)Oc1ccc(Br)cc1C(=O)N/N=C/c1c[nH]c2ccccc12 | 0
CCOc1ccc(NC(=S)NCc2nc3ccccc3[nH]2)cc1 | 0
COC(=O)CSc1nc(C)cc(C)c1C#N | 0
CC1CCCC(NC(=O)COC(=O)c2ccc([N+](=O)[O-])o2)C1C (configuration not stated) | 13µM
COc1ccc(-n2ncc3c2ncn2nc(-c4ccc(Cl)cc4Cl)nc32)cc1 | 0
CC(OC(=O)c1cnc2ccccc2n1)c1ccccc1Cl (configuration not stated) | 0
CCOc1ccccc1NC(=O)N(Cc1ccc(F)cc1)C1CCN(CC)CC1 | 0
COc1cccc(NC(=O)Cn2c(=O)n(CC(=O)NCCc3ccccc3)c(=O)c3sccc32)c1 | 0
Cc1ccc(C(=O)/C=C/NCc2ccc(F)cc2)cc1 | 0
O=C1CC(N2CCN(c3cccc(C(F)(F)F)c3)CC2)C(=O)N1c1ccccc1F (configuration not stated) | 16µM
SMILES | TDP-43 rescue
O=C(COC(=O)c1ccc(Br)cc1)NCC1CCCO1 (configuration not stated) | 0
COc1ccc(C(=O)N2c3ccccc3C(C)(c3ccc(Cl)cc3)CC2(C)C)cc1 (configuration not stated) | 0
CCCCOCc1cc(CN2CCN(c3cccc(Cl)c3)CC2)c(O)c2ncccc12 | 0
CCCCOc1cccc(C2c3c(oc4ccccc4c3=O)C(=O)N2c2ccccn2)c1 (configuration not stated) | 0
N/C(Cc1ccc([N+](=O)[O-])cc1)=N\OC(=O)c1ccc2ccccc2c1 | 8.9µM
Cc1nc2ccc(NC(=O)c3ccc(=O)[nH]c3)cc2s1 | 0
O=C(Nc1ccc(Br)cc1F)N1CCC2(CC1)Oc1ccccc1C(=O)N2Cc1ccccc1F | 0
CCOc1cccc2cc(-c3nc4ccc(C(=O)O)cc4[nH]3)c(=O)oc12 | 0
COc1ccccc1Nc1ccc(C(=O)O)cc1[N+](=O)[O-] | 0
O=C(/C(=C\c1ccccc1)c1nc2ccccc2[nH]1)c1ccc(Cl)cc1 | 0
O=C(c1cc(-c2ccccc2O)on1)N1CCCCC1 | 0
CCc1ccc(S(=O)(=O)NCc2csc(C)n2)cc1 | 0
Cc1cc(Cl)ccc1NC(=O)Cn1nc(C)c2c(C)n(-c3ccccc3)nc2c1=O | 0
O=C(COC(=O)/C=C/c1ccccc1Cl)NCC1CCCO1 (configuration not stated) | 0
Cc1cc(C)c(NC(=O)Cn2nnc(-c3nc(-c4ccncc4)no3)c2N)c(C)c1 | 0
CCOc1ccc(CNC(=O)c2cc3oc4ccccc4c3n2C)cc1 | 0
CCC(C)/C(C)=N/NC(=O)c1ccccc1OCCOc1ccccc1 (configuration not stated) | 0
O=S(=O)(c1ccccc1C(F)(F)F)N1CCN(c2ncnc3sccc23)CC1 | 11µM
Cc1c(C(=S)Nc2ccccc2)cnn1-c1ccc([N+](=O)[O-])cc1 | 0
N#C/C(=C\c1ccccc1)C(=O)N1CCN(c2ccccc2F)CC1 | 0
Cc1ccc(OCC(=O)Nc2ccc3nn(-c4ccc(Cl)cc4)nc3c2)cc1 | 0
Cc1ccc(NC(=S)c2nc3ccccc3[nH]2)c(C)c1 | 10µM
O=C(CCCn1c(=O)c2sccc2n(Cc2ccc(F)cc2Cl)c1=O)NCc1ccc2c(c1)OCO2 | 0
O=C(Nc1ccccc1C(F)(F)F)N1CCC2(CC1)Oc1ccccc1C(=O)N2Cc1ccccc1F | 0
CCOc1ccccc1C(=O)Nc1cc(-c2nc3cccnc3s2)ccc1C | 0
SMILES | TDP-43 rescue
COc1ccc(CN2CCN(c3ncnc4sc5c(c34)CCCC5)CC2)cc1F | 0
CCc1ccc(OCCCSc2nc(-c3ccc(C(C)(C)C)cc3)nc3cc(=O)[nH]n23)cc1 | 0
O=C(Nc1ccc(Br)cn1)c1cccc(-c2cc3ccccc3oc2=O)c1 | 0
CCc1c(C)nc2nncn2c1Nc1cccc(C)c1 | 0
Cc1cc(NC(=O)c2ccc(COc3ccccc3Cl)o2)no1 | 0
CC(CN1CCOCC1)OC(=O)CCc1ccccc1 (configuration not stated) | 0
O=C(O)c1ccccc1OCCOc1ccccc1 | 22.4µM
Cc1ccc(/C=C/C(=O)c2ccc(O)cc2)cc1 | 15.8µM
Cc1cc(/C=C(\C#N)C(=O)N2CCCCC2)cc(C)c1O | 0
CC(=O)c1cc(C#N)c(N(C)Cc2ccccc2)nc1C | 0
COc1ccc(C(C)(O)c2nc(-c3ccc4c(c3)OCO4)cs2)cc1 (configuration not stated) | 12.6µM
CCCCN(CCCC)CC(O)COc1ccc(Br)cc1 (configuration not stated) | 0
Cc1cc(Br)cc2c1N(Cc1ccccc1OC(C)C)C(=O)C2=O | 0
CC1=C(C(=O)NC(C)CCc2ccccc2)C2(CCC(C)CC2)OC1=O (configuration not stated) | 0
Cc1ccccc1-c1cc2nc(NCCOc3ccccc3)n(C)c(=O)c2s1 | 0
COc1ccc(Cl)cc1NC(=S)NCCSc1ccc(C)cc1 | 12.6µM
CC(O)(c1ccccc1)c1nc(-c2cccc(C(=O)O)c2)cs1 (configuration not stated) | 0
Cc1cc(C)c(C#N)c(SCC(O)COc2ccc(Br)cc2)n1 (configuration not stated) | 12.6µM
CCC1CCCCN1C(=O)Cn1c(=O)n(CCCCCC(=O)NCc2ccccc2Cl)c(=O)c2sccc21 (configuration not stated) | 0
COc1nc(Nc2cccc([N+](=O)[O-])c2)nc(OC)n1 | 0
COc1cccc(C(C)(O)c2nc(-c3ccc(OC)nc3)cs2)c1 (configuration not stated) | 17.8µM
Cc1ccc(CN(C(=O)COc2ccc(C(C)(C)C)cc2)C2CCS(=O)(=O)C2)o1 (configuration not stated) | 0
Cc1ccc(NC(=O)C2CC(=O)N(c3ccc(OC(C)C)cc3)C2)cc1 (configuration not stated) | 0
Cc1cnnn1-c1ccc([N+](=O)[O-])cc1 | 0
CCOC(=O)CCn1nc(C)c2c(C)n(-c3ccccc3)nc2c1=O | 0
CC(C)c1ccc(/C=C/C(=O)NCCC2=CCCCC2)cc1 | 0
COc1ccc(N2CCOCC2)c(NC(=O)c2ccc(Br)o2)c1 | 16µM
COc1ccc(-c2nn3c(-c4ccccc4C)nnc3c3ccccc23)cc1 | 0
O=C(CSc1nccn1C1CCCC1)Nc1ccccc1 | 0

High-throughput results deposited in PubChem by National Center for Advancing Translational Sciences (NCATS).
